# Hits are enriched below; roughly 1.8% of the tested compounds scored in any of these assays.
# GSTO1 inh – GSTO1 inhibition, counter-screen for RBBP9 inhibitors | P78417 | recombinant GSTO1, activity-based probe fluorescence polarization | inhibition, % at 5.96 µM | 300,000 tested, 1.1% active;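 active = inhibition above the campaign mean inhibition plus 3 SD, cut at about 35% in these data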;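 also: 0% = GSTO1-1 with DMSO and 100% = wells lacking GSTO1-1 enzyme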
# PAD4 inh – inhibitors of human PAD4; recombinant PAD4, RCA probe fluorescence polarization; inhibition, % at 6.36 µM; AID 485272; Q9UM07; 330,000 tested, 0.41% active;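 active = percent inhibition above a cutoff equal to the mean of all tested compounds plus 3 SD, cut at about 15% in these data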;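 also: 0% = PAD4 with RCA probe and DMSO and 100% = probe without PAD4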
# PME-1 primary – PME-1 (human) inhibition | Q9Y570 | recombinant PME-1, FP-Rh probe fluorescence polarization | inhibition, % at 5.9 µM | 320,000 tested, 0.53% active | AID 2130;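 active = inhibition above the campaign mean of all compounds plus 3 SD, cut at about 26% in these data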;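 also: competitive labeling of PME-1 active site by serine hydrolase directed probe; 0% = PME-1 with DMSO and 100% = wells lacking PME-1 enzyme; inhibitors block probe labeling so polarization falls and inhibition rises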
# Target sequence (Q9Y570 whole entry, looked up): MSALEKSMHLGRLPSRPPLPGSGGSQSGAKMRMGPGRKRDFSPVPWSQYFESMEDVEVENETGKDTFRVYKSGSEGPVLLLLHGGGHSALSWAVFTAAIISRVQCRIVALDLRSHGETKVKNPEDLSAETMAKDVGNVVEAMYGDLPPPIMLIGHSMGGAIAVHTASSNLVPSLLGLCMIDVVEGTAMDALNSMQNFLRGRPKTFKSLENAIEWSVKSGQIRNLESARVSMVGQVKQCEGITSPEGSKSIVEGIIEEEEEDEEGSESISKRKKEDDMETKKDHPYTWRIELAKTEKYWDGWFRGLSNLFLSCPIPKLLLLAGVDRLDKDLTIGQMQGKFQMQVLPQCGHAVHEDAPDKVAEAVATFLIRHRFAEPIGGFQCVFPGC
# LYPLA1 inh – blocks human lysophospholipase 1, a PME1 counter-screen | recombinant LYPLA1, FP-Rh probe fluorescence polarization | inhibition, % at 5.9 µM | 320,000 tested, 0.16% active;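 active = inhibition above the mean of all tested compounds plus 3 SD, set per campaign, cut at about 14% in these data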;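 also: inhibitors block serine hydrolase probe labeling of LYPLA1 so polarization falls; 0% = enzyme with DMSO and 100% = wells lacking LYPLA1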
# Target sequence (O75608 whole entry, looked up): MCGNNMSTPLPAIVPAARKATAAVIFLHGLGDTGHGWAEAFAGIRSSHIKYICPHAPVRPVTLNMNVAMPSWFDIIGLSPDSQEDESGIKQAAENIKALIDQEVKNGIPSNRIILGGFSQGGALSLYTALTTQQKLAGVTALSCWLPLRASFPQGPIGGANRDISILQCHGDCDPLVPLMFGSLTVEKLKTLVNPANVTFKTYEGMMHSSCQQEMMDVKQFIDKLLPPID
# Fam108B inh – blocks mouse Fam108B hydrolase in RBBP9 counter-screen; 300,000 tested, 0.33% active; recombinant Fam108B, FP-Rh probe fluorescence polarization; inhibition, % at 9.51 µM;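 active = inhibition above the screen mean inhibition plus 3 SD, computed separately per campaign, cut at about 18% in these data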;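 also: inhibitors lower polarization as less probe binds the enzyme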
# LYPLA2 counter – LYPLA2 (human) inhibition in PME1 counter-screen | O95372 | recombinant LYPLA2, FP-Rh probe fluorescence polarization | inhibition, % at 5.9 µM | 320,000 tested, 0.38% active | AID 2177;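 active = inhibition above the screen-wide mean plus 3 SD, limit set per campaign, cut at about 26% in these data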;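 also: 0% = LYPLA2 with DMSO and 100% = wells lacking LYPLA2 enzyme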
# LYPLA2 conf – counter-screen for PME1 inhibitors: confirmation of human LYPLA2 inhibitors | shares compounds with LYPLA2 counter | 1,100 tested, 72% active | AID 2232 | recombinant LYPLA2, FP-Rh probe fluorescence polarization | inhibition, % at 5.9 µM;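 active = mean inhibition across replicates above the hit cutoff set in the primary screen, cut at about 26% in these data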;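 also: blocked labeling of the enzyme by serine hydrolase FP-Rh probe lowers polarization; 0% = enzyme with DMSO and 100% = wells lacking LYPLA2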
# LYPLA2 gel ABPP – LYPLA2 (human) inhibition, late stage results; inhibition, % at 20 µM; AID 652029; rhLYPLA2 in mouse brain proteome, gel ABPP FP-Rh; shares compounds with LYPLA2 counter; 150 tested, 30% active;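 active = inhibition of LYPLA2 enzyme probe labeling above about 50%, limit read from the data; inactive = inhibition below that limit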;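 also: loss of FP-Rh probe labeling of the LYPLA2 gel band measured as band density; 0% = DMSO only control band and 100% = blank gel background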
# * hit, by the source's call; . = not tested or not shown.
SMILES,GSTO1 inh,PAD4 inh,PME-1 primary,LYPLA1 inh,Fam108B inh,LYPLA2 counter,LYPLA2 conf,others
O=C(/C=C/c1ccc([N+](=O)[O-])cc1)N1CCN(Cc2ccccc2)CC1,3,-5,4,5,-1,32*,39*,
O=C(c1ccncc1)c1ccc(N2CCN(C3CC(=O)N(Cc4ccccc4)C3=O)CC2)cc1 (stereo not given),8,-1,-7,6,1,28*,23,
Cc1nc(C(=O)NC2CCCCC2)sc1C1(C)CC(c2cccc([N+](=O)[O-])c2)=NO1 (stereo not given),-10,-5,4,-1,-1,50*,60*,LYPLA2 gel ABPP=45
CC12CCC(c3c(C(=O)N4CCOCC4)nn(-c4ccccc4)c31)C2(C)C (stereo not given),3,-3,4,7,-1,28*,-3,
O=C(CCc1ccccc1)NC(=S)Nc1cc(C(F)(F)F)ccc1N1CCOCC1,-4,0,-12,2,-9,31*,13,
CCN1C(=O)[C@@H]2[C@@H](c3ccc(SC4CCCCC4)c(OC)c3)N3CCC[C@@]3(C(=O)OC)[C@@H]2C1=O,2,-1,4,-1,-2,2,.,
Cc1ccccc1C1NC(=O)Cc2ccccc21 (stereo not given),6,-1,2,1,1,3,.,
O=C(OCC(=O)N1CCc2ccccc2C1)c1c(F)cccc1Cl,.,-3,.,.,.,.,.,
O=C(NCCCC1CCCC1)C1CCC(=O)N(Cc2ccc(Cl)cc2)C1 (stereo not given),-3,-3,12,2,-1,28*,34*,
O=C(Nc1ccc2oc(-c3ccncc3)nc2c1)c1ccc2c(c1)OCCO2,7,-5,-9,9,-10,28*,24,
Cn1c(-c2ccccc2)cnc1NCc1cc2c(cc1[N+](=O)[O-])OCO2,5,0,7,-1,2,29*,41*,
CCOc1ccccc1N(CC(=O)NCC1CCCO1)C(=O)CCC(=O)Nc1nccs1 (stereo not given),-1,-5,2,-1,-1,-1,.,
CC1CN(C(=S)SCCN2C(=O)CCC2=O)CC(C)O1 (stereo not given),7,-7,-3,-4,1,-1,.,
O=[N+]([O-])c1cnc(Nc2ccc(Cl)cn2)c([N+](=O)[O-])c1,10,-2,4,2,3,29*,32*,
COc1nc(Nc2cccc(C(F)(F)F)c2)nc(OC)n1,0,-4,-7,0,-11,3,.,
Cc1ccccc1C(=O)N/N=C/c1ccc([N+](=O)[O-])s1,26,-2,0,4,1,13,.,
Cc1ccc(C=NNC(=O)C(NC(=O)c2ccccc2)c2n[nH]c(=O)c3ccccc23)cc1 (stereo not given),.,.,.,.,.,.,.,LYPLA2 gel ABPP=28
COc1ccc(-c2cc(C3CCN(C(=O)OC(C)(C)C)CC3)[nH]n2)cc1,8,-1,-3,6,1,27*,18,
CSc1nc(N)nc2c1ncn2CC(=O)NCC1CCCO1 (stereo not given),.,-3,.,.,.,.,.,
N#C/C(=C\c1ccc(-c2ccc([N+](=O)[O-])cc2)o1)C(=O)Nc1nc(-c2cccs2)cs1,-20,-37,1,-13,0,-8,.,
CN(C(=O)c1ccc(NC(=O)Cc2ccc(NC(=O)C3CCCN(C(=O)CCc4ccccc4)C3)cc2)cc1)C1CC1 (stereo not given),.,4,-3,6,.,58*,50*,LYPLA2 gel ABPP=46
CN(Cc1nc(-c2cccnc2)no1)S(=O)(=O)c1ccc(Br)cc1,0,-4,7,-1,5,41*,31*,
CCOC(=O)C1CCN(C(=O)CNC(=O)Cn2c(C)cc3ccccc3c2=O)CC1,-3,-2,2,2,2,29*,19,
O=C(Nc1ccc(C(=O)N2CCC(N3CCCC3)CC2)cc1)c1ccc(Br)o1,-2,4,-6,-2,-1,-3,.,
CCC(C)NS(=O)(=O)c1ccc(S(=O)(=O)N(CC(=O)Nc2ccccc2)Cc2ccco2)cc1 (stereo not given),1,-4,-3,-5,-8,-7,.,
SMILES,GSTO1 inh,PAD4 inh,PME-1 primary,LYPLA1 inh,Fam108B inh,LYPLA2 counter,LYPLA2 conf,others
CCCCC1CCC(c2nc(-c3ccccn3)no2)CC1 (stereo not given),7,5,-7,8,2,29*,38*,
NNC(=O)c1oc2nc(-c3ccccc3)cc(-c3ccccc3)c2c1N,4,-3,5,-1,7,32*,9,
COc1ccc(S(=O)(=O)NCC2CCCO2)cc1NC(=O)c1ccc(Cl)cc1 (stereo not given),3,-4,6,-3,4,-4,.,
Cc1cc(C)nc(SCc2cc(=O)c(OC(=O)c3ccc(Cl)c([N+](=O)[O-])c3)co2)n1,5,0,1,-3,2,1,.,
O=C(Cn1nnc2c(cnn2-c2ccc(F)cc2)c1=O)Nc1ccccc1C(F)(F)F,-1,-3,7,3,0,2,.,
O=C(NNc1ccccc1[N+](=O)[O-])Nc1ccccc1,3,4,3,2,1,28*,17,
O=C(c1ccc(N2CCN(C(=O)c3cccc(F)c3)CC2)cc1)c1cccc(F)c1,-2,2,5,6,3,43*,29*,
O=C(O)c1cccc(N2C(=O)c3ccc(C(=O)c4cccc([N+](=O)[O-])c4)cc3C2=O)c1,6,6,-1,4,-3,45*,58*,LYPLA2 gel ABPP=45
O=c1c2ccccc2sn1-c1ccc(S(=O)(=O)N2CCCCC2)cc1,-6,6,3,-4,1,-1,.,
COc1cccc(NC(=O)N2CCCC(C(=O)Nc3ccccc3OC)C2)c1 (stereo not given),4,-1,-3,-2,0,-4,.,
CC1CCCN(C(=O)c2ccc(OC3CCN(CCc4ccccc4)CC3)cc2)C1 (stereo not given),5,-1,2,1,3,41*,33*,
O=C(O)COC(=O)C1C(c2ccccc2)C(C(=O)O)C1c1ccccc1 (stereo not given),-4,-4,-3,-2,-1,1,.,
COc1ccc(NS(=O)(=O)c2cccc(NC(=O)C3=NN(c4ccccc4)C(=O)CC3)c2)cc1,0,0,-1,14,-6,-2,.,
CNc1ccccc1NC(=O)C1CCCN1C(=O)OCc1ccccc1 (stereo not given),-6,-2,-3,-2,-5,-5,.,
COc1cccc(-n2c(SCC(N)=O)nc3c([nH]c4ccccc43)c2=O)c1,-3,-2,4,2,0,174*,1,
Nc1nc(N2CCN(C/C=C/c3ccccc3)CC2)nc2ccccc12,4,-5,-1,6,4,42*,39*,
